Assay results from the supplement of paper PMC6555819.

Experiments:
Experiment in all cases: PBM binding z-score (relative to random genomic background probes); higher = stronger binding; sequences stand for … in GC…GCGATTGACAGCGTAGAATGAAGG
[1] = system: PPARg:RXRa DBDmut IVT, anti-RXR (DBD mutation: RXRa K156A/R161A, NR concentration 270 nM, RXRa partner concentration 90 nM)
Summary of the method: (§1)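 Ligand-free nuclear receptor dimers were applied to custom Agilent 4×180K protein-binding microarrays whose double-stranded probes carried direct-repeat seeds, single-nucleotide variants, half-site ablations and random human genomic background sequences in 34-nt variable regions. Incubation lasted 1 h. Binding z-scores were computed against the random background probes from regression-normalized fluorescence.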

[2] = system: PPARg:RXRa IVT, anti-PPARg (NR concentration 270 nM, RXRa partner concentration 90 nM)
Summary of the method: as §1

[3] = system: PPARg DBDmut:RXRa IVT, anti-PPARg (DBD mutation: PPARg1 K132A/R137A, NR concentration 270 nM, RXRa partner concentration 90 nM)
Summary of the method: as §1

[4] = system: PPARg DBDmut IVT, anti-PPARg (DBD mutation: PPARg1 K132A/R137A, NR concentration 270 nM)
Summary of the method: as §1

[5] = system: PPARg homodimer (NR concentration 180 nM)
Summary of the method: as §1

[6] = system: PXR:RXRa (NR concentration 270 nM, RXRa partner concentration 90 nM)
Summary of the method: as §1

[7] = system: PXR homodimer (NR concentration 270 nM)
Summary of the method: as §1

[8] = system: RARa:RXR (NR concentration 270 nM, RXRa partner concentration 90 nM)
Summary of the method: as §1

[9] = system: RARa homodimer (NR concentration 270 nM)
Summary of the method: as §1

[10] = system: RARb:RXRa (NR concentration 270 nM, RXRa partner concentration 90 nM)
Summary of the method: as §1

| Sequence | PBM binding z-score [1] | PBM binding z-score [2] | PBM binding z-score [3] | PBM binding z-score [4] | PBM binding z-score [5] | PBM binding z-score [6] | PBM binding z-score [7] | PBM binding z-score [8] | PBM binding z-score [9] | PBM binding z-score [10] |
| --- | --- | --- | --- | --- | --- | --- | --- | --- | --- | --- |
| TCTAGTTAGTCACGGAGGTCACACACGACGGGTA | 1.76 | 2.1 | 1.18 | 0.869 | 2.2 | 4.09 | 1.01 | 4.71 | 1.62 | 3.26 |
| GCTCGGAGGACAAGCTCAGAGCTTTGTCCGTAGA | -0.93 | -0.339 | -0.667 | -0.738 | -0.886 | -0.742 | -0.896 | -0.828 | -1.84 | 0.862 |
| CCTACTGGGCCAAGGTCAATGATCAGTCAAAGCA | 3.63 | 4.57 | -0.437 | -1.01 | 1.4 | 2.51 | 0.323 | 2.81 | 0.147 | 3.27 |
| TCATATAGGTAAAGGTGACAGTCGAACGATATGA | 4.04 | 4.07 | 1.74 | 1.19 | 0.889 | 0.897 | 0.245 | 1.44 | 0.76 | 1.9 |
| TCTTGTCGATCAAAGGTTAAGAAAGCCGAAGCCT | 1.37 | 2.3 | -0.0137 | 0.486 | 0.668 | 1.62 | -0.394 | 2.19 | -0.0364 | 1.91 |
| TAGCCTAGGTCATTCAGGGGCCAGTAAAGAAAGC | 1.81 | 3.14 | 0.536 | 0.653 | 1.04 | 2.39 | -0.023 | 3.28 | 0.0478 | 3.86 |
| CCTAGCAGGCCGGGGTCACTCAAGCATTTCGCTT | 0.19 | 1.7 | -1.3 | -0.709 | 1.87 | 5.35 | 0.474 | 5.98 | 0.348 | 3.53 |
| CCTCGGAGGACAGAAGGTGAGAGCTGTCCGCTTT | -0.327 | 0.0317 | -1.56 | -1.59 | 0.19 | -0.301 | -0.684 | 0.317 | -0.413 | 1.09 |
| CGTCCAAGGTCAGAGAGGTCAGGGAATGCCGAGT | 2.19 | 3.4 | 0.15 | 0.231 | 4.31 | 5.87 | 10.6 | 5.44 | 1.09 | 5.55 |
| TCGAGTAGGTTAGTCGCGGCATTCAGCCAACATA | 1.72 | 0.971 | -0.971 | -1.42 | -0.911 | -0.398 | -0.771 | -0.208 | -0.937 | -0.138 |
| AACGAAAGGTCGAGGTGAGTATAGAGAAAGGGAA | 0.47 | 2.34 | 0.731 | 0.177 | 1.1 | 2.6 | 0.272 | 3.51 | 0.313 | 4.23 |
| CGTCCAAGGTCATAGGAGCTCAGTGAAGACAGAT | 2.78 | 3.29 | 1.43 | -0.573 | 2.6 | 4.27 | 1.07 | 4.66 | 0.0934 | 5.1 |
| TTACCAAGGTGAAAGGTCGTTAATGCACGCCTTG | 2.25 | 4.95 | -0.238 | 0.567 | 1.27 | 3.35 | 0.236 | 4.98 | 0.00553 | 2.78 |
| GCTGCTAGGGCAGGTTGGTCAGCTAACGGGTACG | 0.814 | 0.109 | -1.41 | -2.26 | -0.535 | -0.732 | -0.597 | -0.985 | -1.07 | 1.16 |
| TGAAGGAGGTTAAAGATCAGGGAACGTGGCGTCG | 1 | 2.36 | 0.183 | -0.165 | 1.34 | 1.63 | 0.472 | 2.7 | 0.897 | 1.74 |
| TTACCATGGTGAAGGTCGTTGATCCCTCTGTAGA | -0.0288 | 0.772 | -0.132 | -0.462 | 0.317 | 1.1 | 0.0781 | 0.942 | -0.727 | 0.811 |
| GCACGGAGGACAAGGTCAGAGCTTTGTCCGTAGA | -0.0936 | 0.429 | -1.21 | -1.21 | 0.85 | 1.72 | -0.197 | 2.03 | -0.486 | 3.27 |
